Assay [1] can be described thus: Wnt pathway potentiators raising nuclear beta-catenin – imaging, WNT3A-conditioned medium, mouse C2C12, NPC library, primary screen (AID 1117326; in the data active means nuclear beta-catenin stimulation mostly above about 4.2%, no sharp cut-off; inactive means mostly below about 10%). The note with it: stronger effect = higher value.
The nature of assay [2]: stimulators of insulin release from INS-1E, primary screen, cell-based, 5 mM glucose, NPC library (AID 1117329;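 active means compound raises insulin release from rat beta cells at 5 mM glucose, no numeric limit stated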). Particulars: rat INS-1E insulin secretion, at 10 µM, stronger effect = higher value.
Assay [3] is described as follows: growth inhibition of GSK3B-pretreated HCT116 cells – cell-based, CellTiter-Glo, 0.2 to 20 µM (AID 1117336;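 active means compounds lowering colon cancer cell viability after pretreatment blocking the GSK3B kinase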). The note with it: HCT116 viability after GSK3B inhibitor, at 20 µM, stronger effect = higher value. In general terms: ATP-based viability assays read luminescence as a measure of living cells.
Assay [4] is described as follows: inhibition of endothelial tube formation, primary screen, imaging, VEGF stimulated, CD31 staining, tube area, NPC library (AID 1117340;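 active means compound that reduces growth-factor-driven endothelial tube area in a mixed cell culture, no cutoff stated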). The note with it: VEGF-stimulated ADSC/ECFC co-culture, at 10 µM, stronger effect = higher value.
Assay [5] is described as follows: GLP1 release stimulators, primary, NCI-H716, NPC library (AID 1117341;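 active means compound raises GLP1 secretion from the human gut endocrine cells, with no numeric limit stated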). Particulars: NCI-H716 cells, at 10 µM, stronger effect = higher value.
The nature of assay [6]: HCT116 colon cancer cell growth inhibition, primary screen, CellTiter-Glo luminescence, NPC library (AID 1117342;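 active means compounds that lower survival of HCT116 colon cancer cells in the luminescence readout, no numeric limit stated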). The note with it: at 20 µM (top of the series).
Assay [7] is described as follows: reduced SW480 viability measured with CellTiter-Glo, NPC library, primary (AID 1117343;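 active means compounds that lower viability of the colon cancer cells in the luminescence readout, with no numeric limit stated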). The note with it: CellTiter-Glo luminescence; at 20 µM (top of the series).
Assay [8] is described as follows: NPC library primary testing for decreased DLD-1 cell viability via CellTiter-Glo (AID 1117346;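 active means compounds that lower survival of DLD-1 colon cancer cells in the luminescence readout, no cutoff given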). Particulars: DLD-1 viability, CellTiter-Glo luminescence; at 20 µM (top of the series).
Assay [9] concerns the target 6-phosphogluconate dehydrogenase, decarboxylating (Homo sapiens) (UniProt P52209). As to the kind of experiment: inhibition of human phosphogluconate dehydrogenase – biochemical, recombinant enzyme, NADPH absorbance, primary screen (AID 1159550;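 active means at least 20% inhibition of 6-phosphogluconate dehydrogenase activity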). The note with it: recombinant 6PGD, NADPH absorbance 341 nm; at 10 µM; stronger effect = higher value.
The nature of assay [10]: EMT-state selective cytotoxicity in co-culture – imaging, PC-3E GFP, TEM4-18 mCherry, primary screen (AID 1345086;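 active means compounds killing one labelled cell type while sparing the other, by normalised counts and ratio limits, not self-fluorescent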;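 on all read-outs here: cells exposed to compound for 72 h before imaging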;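 on red/green cell ratio (normalised): normalised mesenchymal count divided by normalised epithelial count so high means epithelial killing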). The note with it: PC-3E GFP / TEM4-18 mCherry co-culture, imaging cell counts, at 1 µM; for red/green cell ratio (normalised): actives lie on both sides, counts scaled to control wells, 1 = unselective.
The nature of assay [11]: viability loss with induced miR-34 in A549 – imaging, A549 dox-inducible miR-34, nuclei and caspase counts, primary screen (AID 1347080;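 active means compounds whose cell count with miR-34 switched on is under 0.7 times the count with it off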). Particulars: A549 miR-34 inducible, Hoechst nuclei count, 48 h.
Assay [12] is described as follows: MELAS cybrid and Rieske KO viability enhancers – cell-based, MELAS cybrids, Rieske KO mouse fibroblasts, CellTiter-Glo, primary screen (AID 1508586;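 active means mean z-score across replicates of 1.96 or higher in either the MELAS or the Rieske mutant cell line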;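 further: z relative to plate mean and SD of compound and empty wells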). Particulars: low glucose.
In assay [13] the target is NAD(+) hydrolase SARM1 (Homo sapiens) (UniProt Q6SZW1). As to the kind of experiment: blocking NAD cleavage by SARM1 SAM-TIR – cell lysate, NAD-Glo luminescence (AID 1508614;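 active means compound whose remaining NAD level is above about 45 nM, limit read from the data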). The note with it: SAM-TIR HEK293T lysate NADase, at 1 µM, stronger effect = higher value.
In assay [14] the test system is F380Y. The assay can be described thus: BK channel mutant inhibitors and activators – cell-based, U2OS BacMam, thallium flux, beta subunits, selectivity assay, profiling panel (AID 1259406).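 Further: initial slope of Thallos dye fluorescence rise after thallium is added; log ratio against the mean of 0.3% DMSO vehicle wells on the same plate.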 Particulars: U2OS BacMam BK variants, at 30 µM.
Assay [15] deals with F380Y/beta1. Described as above. The note with it: U2OS BacMam BK variants, at 30 µM.
In assay [16] the test system is F380Y/beta2Delta. The description is as above. The note with it: U2OS BacMam BK variants, at 30 µM.
Assay [17] relates to F380Y/beta4. Described as above. The note with it: U2OS BacMam BK variants, at 30 µM.
The target of assay [18] is Calcium-activated potassium channel subunit alpha-1 (Homo sapiens) + Leucine-rich repeat-containing protein 26 (Homo sapiens) (UniProt Q12791+Q2I0M4). The description is as above. Particulars: U2OS BacMam BK variants, F380Y/Slo1WT/gamma1, at 30 µM.
For assay [19], the system named is R275C. The description is as above. The note with it: U2OS BacMam BK variants, at 30 µM.
[20] abbreviates: measured here: epithelial PC-3E GFP cell survival.
Where [21] appears, read: measured here: mesenchymal TEM4-18 mCherry cell survival.
Setting [22] is: MELAS cybrid survival, CellTiter-Glo 48 h, stronger effect = higher value.
Where [23] appears, read: Rieske KO mouse fibroblast survival, CellTiter-Glo 72 h.

Several values for one entry are separate records, joined by “and”; a condition that tells them apart may be missing. Equal values may be shown once. More than one record can exist for a structure, and the calls need not agree. Activity calls are given as the source filed them.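 How the source made its calls, unless noted: active means thallium flux through the channel raised or lowered by more than 3 SD from vehicle-only wells, actives on both sides; inactive means the rest.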

The inhibition is the drop in the measured response relative to a control, in per cent.

Sequence of NAD(+) hydrolase SARM1 (Homo sapiens) (Q6SZW1 whole entry, looked up): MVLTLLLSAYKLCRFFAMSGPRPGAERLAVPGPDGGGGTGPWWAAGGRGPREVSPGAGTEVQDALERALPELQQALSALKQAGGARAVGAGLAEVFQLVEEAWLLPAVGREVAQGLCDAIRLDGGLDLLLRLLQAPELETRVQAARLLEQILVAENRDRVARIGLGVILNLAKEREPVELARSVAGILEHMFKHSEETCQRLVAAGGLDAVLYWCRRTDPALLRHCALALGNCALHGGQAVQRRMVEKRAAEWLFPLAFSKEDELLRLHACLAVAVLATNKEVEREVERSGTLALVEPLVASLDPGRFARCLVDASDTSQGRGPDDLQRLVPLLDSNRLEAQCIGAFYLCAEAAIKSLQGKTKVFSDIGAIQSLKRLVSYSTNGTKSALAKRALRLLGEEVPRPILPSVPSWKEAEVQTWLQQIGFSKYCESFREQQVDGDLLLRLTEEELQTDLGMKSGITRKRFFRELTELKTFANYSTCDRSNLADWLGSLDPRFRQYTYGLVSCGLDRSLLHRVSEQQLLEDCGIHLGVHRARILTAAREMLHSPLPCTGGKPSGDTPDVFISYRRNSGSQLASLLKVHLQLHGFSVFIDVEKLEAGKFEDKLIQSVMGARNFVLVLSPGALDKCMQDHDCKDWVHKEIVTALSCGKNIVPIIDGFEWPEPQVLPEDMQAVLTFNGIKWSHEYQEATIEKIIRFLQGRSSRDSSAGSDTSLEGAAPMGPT
Sequence of 6-phosphogluconate dehydrogenase, decarboxylating (Homo sapiens) (P52209 whole entry, looked up): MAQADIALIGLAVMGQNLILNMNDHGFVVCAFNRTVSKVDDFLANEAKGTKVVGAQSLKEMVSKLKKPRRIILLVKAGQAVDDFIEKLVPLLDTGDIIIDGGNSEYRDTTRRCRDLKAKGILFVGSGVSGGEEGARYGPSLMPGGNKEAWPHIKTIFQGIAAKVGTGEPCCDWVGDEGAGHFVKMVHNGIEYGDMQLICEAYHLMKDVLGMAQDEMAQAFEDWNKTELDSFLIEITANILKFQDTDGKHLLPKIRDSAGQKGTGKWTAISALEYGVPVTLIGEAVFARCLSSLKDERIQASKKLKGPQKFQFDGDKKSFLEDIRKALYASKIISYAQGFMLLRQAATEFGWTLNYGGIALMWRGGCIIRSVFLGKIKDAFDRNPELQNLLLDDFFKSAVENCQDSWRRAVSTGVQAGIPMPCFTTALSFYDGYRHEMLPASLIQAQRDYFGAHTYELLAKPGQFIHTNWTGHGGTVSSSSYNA
Sequence of Calcium-activated potassium channel subunit alpha-1 (Homo sapiens) + Leucine-rich repeat-containing protein 26 (Homo sapiens) (Q2I0M4 whole entry, looked up, one chain of several): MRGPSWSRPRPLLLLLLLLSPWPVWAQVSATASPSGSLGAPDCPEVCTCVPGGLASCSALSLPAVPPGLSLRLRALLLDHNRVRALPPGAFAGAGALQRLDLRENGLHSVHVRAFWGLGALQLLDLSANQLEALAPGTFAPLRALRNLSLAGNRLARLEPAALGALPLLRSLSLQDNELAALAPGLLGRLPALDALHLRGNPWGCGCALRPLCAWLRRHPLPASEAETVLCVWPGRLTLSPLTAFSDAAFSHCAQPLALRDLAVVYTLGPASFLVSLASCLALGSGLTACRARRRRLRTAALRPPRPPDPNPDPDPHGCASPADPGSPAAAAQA

For `C/C=C/C(=O)N(CC)c1ccccc1C`, the nuclear beta-catenin stimulation in assay [1] (at 10 µM) was 1.7% (inactive); in assay [1] (stimulation, at 2 µM) it was 0.9%. Also, the insulin secretion stimulation in assay [2] is -0.4% (inactive). Further, in assay [3], the viability decrease is -18.4% (inactive). For the same compound, in [4], the tube area decrease was 12.7% (inactive). Also, the GLP1 secretion stimulation in [5] is -3.7% (inactive). For the same compound, the inhibition of viability in assay [6] is -11.3% (inactive). Further, the viability decrease (inhibition) in [7] was 19.5% (inactive); in assay [8] it was -26.5% (inactive). Besides, the inhibition in assay [9] is -11.5% (inactive). Also, the red/green cell ratio (normalised) in assay [10] is 1.1 (inactive). The normalised cell number in assay [10] (setting [20]) was determined as 0.88; in assay [10] (setting [21]), 0.97. Further, the fold change in assay [11] (stronger effect = lower value, cell number ratio, induced over uninduced) is 0.871 (inactive) and 0.856 (inactive) and 0.894 (inactive); in assay [11] (measured here: relative caspase fold change +Dox/-Dox), 1.68 and 2.74 and 1.41. Also, the cell count in assay [11] (measured here: total cells with miR-34 induction, stronger effect = lower value) is 8830 and 11400 and 8670; in assay [11] (measured here: total cells without miR-34 induction), 10100 and 13300 and 9700. The z-score in assay [12] (setting [22]) is -0.397 (inactive) and -0.423 (inactive); in assay [12] (setting [23]), -1.25 and -1.17. The remaining NAD in [13] is 10 nM (inactive). Also, the log fold change Tl+ flux in assay [14] was 0.0255 (inactive); in assay [15], -0.0381 (inactive); in assay [16], -0.0171 (inactive); in [17], -0.00302 (inactive); in assay [18], 0.0385 (inactive); in [19], -0.0159 (inactive).
As to `Cn1cnc([N+](=O)[O-])c1Sc1ncnc2nc[nH]c12`, the nuclear beta-catenin stimulation is 1.2% (inactive) in assay [1] (at 10 µM) and 0.7% in assay [1] (stimulation, at 2 µM). The insulin secretion stimulation in assay [2] was 0.2% (inactive). The viability decrease in assay [3] was 42% (active). Further, the tube area decrease in assay [4] was 29.1% (inactive). Further, the GLP1 secretion stimulation in [5] is 4.1% (inactive). In addition, the inhibition of viability in assay [6] is 99.5% (active). For the same compound, the viability decrease (inhibition) in assay [7] was 77.3% (active); in assay [8] it was 35.5% (active). The inhibition in assay [9] was 2.32% (inactive). For the same compound, the red/green cell ratio (normalised) in assay [10] was 0.98 (inactive). The normalised cell number stood at 1.13 in [10] (setting [20]) and 1.11 in assay [10] (setting [21]). Moreover, the z-score in assay [12] (setting [22]) is 0.345 (inactive) and 1.98 (active); in [12] (setting [23]), 0.8 and 0.138. Further, the remaining NAD in [13] was 10 nM (inactive). In addition, the log fold change Tl+ flux in assay [14] was -0.0816 (inactive); in [15] it was -0.0302 (inactive); in [16], -0.0522 (inactive); in assay [17], -0.00991 (inactive); in [18] it was -4.3e-05 (inactive); in assay [19], -0.0406 (inactive).
As to `Cc1cn([C@H]2C[C@H](N=[N+]=[N-])[C@@H](CO)O2)c(=O)[nH]c1=O`, the nuclear beta-catenin stimulation is 1.2% (inactive) in assay [1] (at 10 µM) and 1.3% in assay [1] (stimulation, at 2 µM). Besides, in assay [2], the insulin secretion stimulation was -1.7% (inactive). The viability decrease in [3] was 4.9% (inactive). The tube area decrease in assay [4] is 18.1% (inactive). The GLP1 secretion stimulation in assay [5] was -0.1% (inactive). In addition, the inhibition of viability in assay [6] is 2.4% (inactive). Also, the viability decrease (inhibition) was -5.4% (inactive) in assay [7] and -4.95% (inactive) in assay [8]. For the same compound, the inhibition in assay [9] was 13.6% (inactive). In addition, the red/green cell ratio (normalised) in assay [10] was 1.03 (inactive). The values for the normalised cell number in [10] (setting [20]) and in assay [10] (setting [21]) were 1.06 and 1.09, respectively. For the same compound, the z-score in [12] (setting [22]) was 1.37 (inactive) and 1.42 (inactive); in assay [12] (setting [23]) it was 0.0413 and -0.28. For the same compound, in assay [13], the remaining NAD was 10 nM (inactive). The log fold change Tl+ flux in assay [14] was -0.00123 (inactive); in assay [15] it was 0.0379 (inactive); in assay [16] it was 0.00186 (inactive); in assay [17], 0.0148 (inactive); in assay [18], 0.0181 (inactive); in [19] it was -0.0157 (inactive).

Values taken from PubChem BioAssay.
